The full data set covers some 7,900 targets. This sample favours those with a hit. About 0.6% of all pairs of compound and target were hits. A number with no mark means an inactive call.
Columns and labels:
Assay in all cases: log2 fold change, soluble protein after heating vs DMSO (PISA); higher = thermal stabilisation; K562 cells, 10 uM, 30 min; active = over 0.2 and 3.5 SD of the protein, either way, in both replicates (recomputed)
[1] = compound: CC[C@@H]1C(=O)N(C)c2cnc(Nc3ccc(C(=O)NC4CCN(C)CC4)cc3OC)nc2N1C1CCCC1
Summary of the method: (§1)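 For each measurement, 10 μM compound was applied for 30 min to K562 cells at 2×10^6 cells/mL. Aliquots were heated for 3 min across 48°C-58°C, pooled, and extracted in PBS with 0.5% NP-40 at 4°C; the supernatant after 21,000xg for 90 min was soluble protein. This was quantified by TMTpro 16plex LC-MS/MS with channel sums equalised, and thermal stability was reported relative to control samples from duplicates, on a log2 fold-change scale.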

volasertib = compound: CC[C@@H]1C(=O)N(C)c2cnc(Nc3ccc(C(=O)N[C@H]4CC[C@H](N5CCN(CC6CC6)CC5)CC4)cc3OC)nc2N1C(C)C [volasertib]
Summary of the method: as §1

[2] = compound: CC[C@H](C)N1C=C(C2=C(C=C(C=C21)C3=CN=C(C=C3)N4CCNCC4)C(=O)NCC5=C(C=C(NC5=O)C)C)C
Summary of the method: as §1

epoxomicin = compound: CC[C@H](C)[C@@H](C(=O)N[C@@H]([C@@H](C)O)C(=O)N[C@@H](CC(C)C)C(=O)[C@]1(CO1)C)NC(=O)[C@H]([C@@H](C)CC)N(C)C(=O)C [epoxomicin]
Summary of the method: as §1

[3] = compound: CCn1c(C(=O)N(C2CC2)C2CC2)cc2c3c(ncn3C)c(Nc3cc(C)n(C)n3)nc21
Summary of the method: as §1

[4] = compound: CCn1cc(-c2ccnc3[nH]c(-c4cccc(CN(C)C)c4)cc23)c(-c2ccc(NC(=O)N(C)C)cc2)n1
Summary of the method: as §1

[5] = compound: CN(C)CC(=O)Nc1ccc2[nH]c(=O)c3ccccc3c2c1
Summary of the method: as §1

rosiglitazone = compound: CN(CCOC1=CC=C(C=C1)C[C@H]2C(=O)NC(=O)S2)C3=CC=CC=N3 (racemic) [rosiglitazone]
Summary of the method: as §1

[6] = compound: CN1C2=C(C3=C1C(=O)N(N=C3)CC4=CC(=CC=C4)N)SC(=C2)S(=O)C
Summary of the method: as §1

[7] = compound: CN1CCC(CNc2ccc3ncc(-c4cccc(OC(F)(F)F)c4)n3n2)CC1
Summary of the method: as §1

UniProt P27694, sequence (P27694 whole entry, looked up): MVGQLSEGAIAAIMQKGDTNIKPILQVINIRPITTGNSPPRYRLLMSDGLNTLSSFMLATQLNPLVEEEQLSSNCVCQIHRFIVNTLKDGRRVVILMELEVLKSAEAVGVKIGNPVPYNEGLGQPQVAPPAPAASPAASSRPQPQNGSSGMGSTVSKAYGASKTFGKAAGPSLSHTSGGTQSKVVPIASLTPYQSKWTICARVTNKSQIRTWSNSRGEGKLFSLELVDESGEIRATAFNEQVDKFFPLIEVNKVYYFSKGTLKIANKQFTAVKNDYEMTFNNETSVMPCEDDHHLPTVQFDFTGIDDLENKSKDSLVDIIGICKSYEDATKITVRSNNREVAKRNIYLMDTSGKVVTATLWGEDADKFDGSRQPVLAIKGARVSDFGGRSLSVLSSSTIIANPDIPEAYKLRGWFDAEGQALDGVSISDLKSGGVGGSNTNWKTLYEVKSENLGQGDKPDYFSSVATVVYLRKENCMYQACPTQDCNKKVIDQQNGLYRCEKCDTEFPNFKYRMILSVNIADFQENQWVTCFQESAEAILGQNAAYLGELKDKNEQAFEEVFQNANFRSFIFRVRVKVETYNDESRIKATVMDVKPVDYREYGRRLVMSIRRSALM
UniProt Q14498, sequence (Q14498 whole entry, looked up): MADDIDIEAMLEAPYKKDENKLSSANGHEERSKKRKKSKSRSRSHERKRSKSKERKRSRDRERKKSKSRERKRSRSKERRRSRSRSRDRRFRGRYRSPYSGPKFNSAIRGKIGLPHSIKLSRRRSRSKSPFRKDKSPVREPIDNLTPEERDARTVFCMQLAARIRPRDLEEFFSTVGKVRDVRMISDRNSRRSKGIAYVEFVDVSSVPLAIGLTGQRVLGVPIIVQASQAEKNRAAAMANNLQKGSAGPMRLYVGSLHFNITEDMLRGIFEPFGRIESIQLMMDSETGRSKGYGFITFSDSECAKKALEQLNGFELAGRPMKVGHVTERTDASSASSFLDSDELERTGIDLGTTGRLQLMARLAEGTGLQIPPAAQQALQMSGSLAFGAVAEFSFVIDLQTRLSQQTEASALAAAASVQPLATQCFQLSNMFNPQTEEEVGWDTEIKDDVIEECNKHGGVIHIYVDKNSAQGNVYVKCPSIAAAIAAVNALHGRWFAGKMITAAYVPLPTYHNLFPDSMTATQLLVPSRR
UniProt P40938, sequence (P40938 whole entry, looked up): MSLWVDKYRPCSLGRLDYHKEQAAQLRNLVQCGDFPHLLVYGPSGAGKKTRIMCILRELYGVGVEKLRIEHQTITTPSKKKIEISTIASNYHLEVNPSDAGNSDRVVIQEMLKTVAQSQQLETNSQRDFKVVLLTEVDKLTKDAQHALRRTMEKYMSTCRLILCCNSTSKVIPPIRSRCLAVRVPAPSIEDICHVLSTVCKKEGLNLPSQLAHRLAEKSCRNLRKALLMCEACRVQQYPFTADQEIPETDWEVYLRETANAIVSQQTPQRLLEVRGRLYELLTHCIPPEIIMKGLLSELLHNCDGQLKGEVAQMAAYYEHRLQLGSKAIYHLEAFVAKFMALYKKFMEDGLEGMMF
UniProt Q96T23, sequence (Q96T23 whole entry, looked up): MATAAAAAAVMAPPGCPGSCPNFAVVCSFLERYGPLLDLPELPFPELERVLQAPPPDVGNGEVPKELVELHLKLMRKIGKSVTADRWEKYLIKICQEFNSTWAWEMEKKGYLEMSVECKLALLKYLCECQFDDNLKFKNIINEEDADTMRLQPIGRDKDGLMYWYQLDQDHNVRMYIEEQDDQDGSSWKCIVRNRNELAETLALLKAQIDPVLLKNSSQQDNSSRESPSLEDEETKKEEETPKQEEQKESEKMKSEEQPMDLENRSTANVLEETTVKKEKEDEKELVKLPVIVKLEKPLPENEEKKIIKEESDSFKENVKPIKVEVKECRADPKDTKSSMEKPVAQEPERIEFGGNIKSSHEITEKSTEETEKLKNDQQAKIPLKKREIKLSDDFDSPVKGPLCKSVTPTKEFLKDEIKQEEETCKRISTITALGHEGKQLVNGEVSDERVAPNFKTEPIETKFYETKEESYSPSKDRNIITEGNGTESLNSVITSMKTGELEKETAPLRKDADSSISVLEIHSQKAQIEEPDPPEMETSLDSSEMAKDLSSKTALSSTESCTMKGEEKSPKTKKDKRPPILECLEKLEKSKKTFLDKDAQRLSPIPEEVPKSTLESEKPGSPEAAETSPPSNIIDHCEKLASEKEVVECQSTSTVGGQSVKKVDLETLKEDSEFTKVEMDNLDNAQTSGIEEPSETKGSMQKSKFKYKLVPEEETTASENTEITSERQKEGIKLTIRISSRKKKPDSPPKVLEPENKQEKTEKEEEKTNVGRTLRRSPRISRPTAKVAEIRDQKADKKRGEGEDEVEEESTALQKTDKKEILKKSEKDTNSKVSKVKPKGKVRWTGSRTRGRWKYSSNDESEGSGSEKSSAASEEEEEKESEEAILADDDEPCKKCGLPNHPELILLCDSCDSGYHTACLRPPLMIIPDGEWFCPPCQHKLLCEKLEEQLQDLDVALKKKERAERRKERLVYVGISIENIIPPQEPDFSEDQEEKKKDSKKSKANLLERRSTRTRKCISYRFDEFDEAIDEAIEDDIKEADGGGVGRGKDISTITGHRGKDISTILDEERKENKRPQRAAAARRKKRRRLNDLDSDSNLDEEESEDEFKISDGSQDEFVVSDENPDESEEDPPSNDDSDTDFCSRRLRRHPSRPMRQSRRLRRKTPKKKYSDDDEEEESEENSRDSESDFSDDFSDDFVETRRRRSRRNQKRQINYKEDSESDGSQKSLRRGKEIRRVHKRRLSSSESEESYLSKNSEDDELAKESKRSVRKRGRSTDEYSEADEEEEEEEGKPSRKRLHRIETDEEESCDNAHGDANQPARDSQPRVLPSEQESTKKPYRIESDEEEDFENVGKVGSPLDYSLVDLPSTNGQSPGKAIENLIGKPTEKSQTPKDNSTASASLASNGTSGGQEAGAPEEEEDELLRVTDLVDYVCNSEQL
UniProt O95486, sequence (O95486 whole entry, looked up): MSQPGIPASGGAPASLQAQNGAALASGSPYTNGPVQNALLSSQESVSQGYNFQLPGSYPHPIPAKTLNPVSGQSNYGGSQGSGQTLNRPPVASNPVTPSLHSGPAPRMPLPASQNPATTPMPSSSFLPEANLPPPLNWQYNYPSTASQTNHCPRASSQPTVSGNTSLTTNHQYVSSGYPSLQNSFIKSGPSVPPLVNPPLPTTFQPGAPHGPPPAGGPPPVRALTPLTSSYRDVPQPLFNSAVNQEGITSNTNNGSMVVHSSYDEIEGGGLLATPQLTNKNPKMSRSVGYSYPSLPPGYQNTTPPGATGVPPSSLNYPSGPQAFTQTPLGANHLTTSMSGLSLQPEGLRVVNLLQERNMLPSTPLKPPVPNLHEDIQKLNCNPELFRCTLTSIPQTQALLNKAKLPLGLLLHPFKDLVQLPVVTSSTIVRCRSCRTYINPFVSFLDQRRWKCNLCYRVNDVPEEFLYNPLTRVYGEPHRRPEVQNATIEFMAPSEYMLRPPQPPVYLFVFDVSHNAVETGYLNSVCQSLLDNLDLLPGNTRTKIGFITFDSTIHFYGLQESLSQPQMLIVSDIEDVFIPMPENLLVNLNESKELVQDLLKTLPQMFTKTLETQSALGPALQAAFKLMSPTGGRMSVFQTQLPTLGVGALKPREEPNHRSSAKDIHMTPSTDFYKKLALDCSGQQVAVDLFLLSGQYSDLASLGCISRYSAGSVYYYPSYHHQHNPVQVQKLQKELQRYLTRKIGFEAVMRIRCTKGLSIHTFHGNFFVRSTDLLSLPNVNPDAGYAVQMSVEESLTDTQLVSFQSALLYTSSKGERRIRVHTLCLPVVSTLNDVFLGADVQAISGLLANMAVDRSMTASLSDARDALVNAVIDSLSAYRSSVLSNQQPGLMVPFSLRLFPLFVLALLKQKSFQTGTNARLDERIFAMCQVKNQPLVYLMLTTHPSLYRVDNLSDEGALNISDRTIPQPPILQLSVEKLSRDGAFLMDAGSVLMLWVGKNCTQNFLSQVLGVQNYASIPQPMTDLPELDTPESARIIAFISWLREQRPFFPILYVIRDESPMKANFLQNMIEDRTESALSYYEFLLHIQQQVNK
UniProt Q8N0T1, sequence (Q8N0T1 whole entry, looked up): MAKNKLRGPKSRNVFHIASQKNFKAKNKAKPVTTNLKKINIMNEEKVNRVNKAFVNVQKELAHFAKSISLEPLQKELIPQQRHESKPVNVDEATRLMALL
UniProt Q92696, sequence (Q92696 whole entry, looked up): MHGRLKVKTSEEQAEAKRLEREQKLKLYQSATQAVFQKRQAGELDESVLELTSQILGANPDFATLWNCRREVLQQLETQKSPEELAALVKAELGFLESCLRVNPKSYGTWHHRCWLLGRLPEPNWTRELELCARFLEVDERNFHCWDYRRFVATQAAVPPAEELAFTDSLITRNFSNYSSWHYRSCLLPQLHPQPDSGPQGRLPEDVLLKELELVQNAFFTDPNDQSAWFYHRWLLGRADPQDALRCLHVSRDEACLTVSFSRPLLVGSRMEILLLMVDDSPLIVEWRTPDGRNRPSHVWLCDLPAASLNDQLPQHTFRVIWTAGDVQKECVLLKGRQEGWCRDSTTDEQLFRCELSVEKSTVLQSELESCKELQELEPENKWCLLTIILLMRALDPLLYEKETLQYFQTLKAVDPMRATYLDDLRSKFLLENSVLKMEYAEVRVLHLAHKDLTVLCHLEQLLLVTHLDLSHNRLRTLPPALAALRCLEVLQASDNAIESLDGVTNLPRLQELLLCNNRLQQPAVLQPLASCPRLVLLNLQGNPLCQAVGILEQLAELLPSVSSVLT
UniProt O15127, sequence (O15127 whole entry, looked up): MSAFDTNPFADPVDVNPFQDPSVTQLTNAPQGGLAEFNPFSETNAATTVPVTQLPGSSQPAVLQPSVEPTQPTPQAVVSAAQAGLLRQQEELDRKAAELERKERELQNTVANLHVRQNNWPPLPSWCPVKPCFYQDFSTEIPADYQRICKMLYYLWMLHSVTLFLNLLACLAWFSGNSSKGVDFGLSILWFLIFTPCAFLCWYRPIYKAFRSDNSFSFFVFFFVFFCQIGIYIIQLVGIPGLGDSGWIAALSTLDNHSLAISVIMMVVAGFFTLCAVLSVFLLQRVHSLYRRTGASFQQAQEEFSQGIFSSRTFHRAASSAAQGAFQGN

Target | log2 fold change [1] | log2 fold change (volasertib) | log2 fold change [2] | log2 fold change (epoxomicin) | log2 fold change [3] | log2 fold change [4] | log2 fold change [5] | log2 fold change (rosiglitazone) | log2 fold change [6] | log2 fold change [7]
SEC24A (UniProt O95486) | -0.077 | -0.253 (active) | 0.018 | 0.055 | -0.05 | 0.003 | 0.065 | 0.051 | -0.054 | -0.029
RFC3 (UniProt P40938) | -0.008 | -0.052 | 0.047 | 0.042 | 0.001 | -0.081 | 0.038 | 0.05 | -0.096 | -0.008
SASH1 (UniProt O94885) | -0.136 | -0.308 (active) | 0.044 | -0.075 | -0.012 | 0.027 | 0.042 | 0.044 | 0.054 | -0.29
SART3, A0A499FI31 | -0.235 | -0.557 (active) | 0.061 | 0.065 | -0.008 | -0.017 | 0.017 | 0.038 | -0.056 | -0.211
RAD50 isoform 2 (UniProt Q92878) | -0.069 | -0.228 (active) | 0.041 | 0.041 | -0.012 | -0.001 | 0.025 | 0.031 | -0.03 | -0.074
SLC1A3 (UniProt P43003) | -0.065 | 0.003 | 0.018 | 0.087 | 0.037 | -0.101 | -0.048 | -0.021 | -0.286 | 0.254
SLC18B1 (UniProt Q6NT16) | 0.031 | -0.114 | -0.034 | 0.022 | 0.068 | -0.005 | -0.134 | -0.044 | -0.035 | -0.592 (active)
SH3GL1 (UniProt Q99961) | -0.137 | -0.459 (active) | 0.082 | 0.008 | -0.077 | -0.028 | 0.091 | 0.062 | -0.006 | -0.196
SCPEP1 (UniProt Q9HB40) | -0.608 (active) | -1.44 (active) | -0.022 | 0.044 | 0.011 | -0.095 | -0.001 | 0.019 | 0.019 | -0.846 (active)
RSF1 (UniProt Q96T23) | -0.138 | -0.358 | 0.012 | 0.165 | -0.097 | -0.098 | 0.141 | 0.006 | -0.008 | -0.109
SLC19A1 (UniProt P41440) | 0.08 | 0.078 | -0.062 | 0.087 | 0.019 | -0.047 | 0.003 | 0.019 | -0.109 | 0.172
RAB3GAP2 (UniProt Q9H2M9) | -0.101 | -0.358 | 0.044 | 0.022 | -0.041 | 0.088 | 0.04 | 0.053 | 0.133 | -0.132
SERINC3 (UniProt Q13530) | 0.165 | 0.075 | -0.144 | -0.092 | 0.029 | -0.064 | 0.043 | 0.049 | -0.014 | 0.046
RPL38 (UniProt P63173) | 0.076 | 0.187 | 0.033 | -0.062 | -0.022 | -0.03 | -0.02 | -0.012 | -0.004 | 0.052
SHCBP1 (UniProt Q8NEM2) | -0.013 | -0.052 | 0.102 | -0.008 | -0.084 | 0.117 | 0.111 | -0.028 | 0.056 | -0.139
RBM8A (UniProt Q9Y5S9) | -0.051 | -0.041 | 0.038 | 0.005 | 0.021 | 0.014 | -0.037 | -0.004 | -0.035 | 0.065
RETREG3 (UniProt Q86VR2) | -0.04 | -0.132 | 0 | 0.048 | 0.026 | -0.043 | 0.008 | 0.016 | -0.02 | -0.149
ROCK1 (UniProt Q13464) | -0.005 | -0.083 | 0.005 | -0.011 | 0.002 | -0.05 | -0.011 | 0.042 | 0.031 | 0.096
RABGGTA (UniProt Q92696) | 0.029 | -0.087 | -0.013 | 0.021 | -0.032 | -0.051 | -0.015 | 0.054 | -0.111 | -0.023
RTN4IP1 (UniProt Q8WWV3) | -0.118 | -0.196 | -0.059 | -0.02 | 0.009 | -0.079 | -0.003 | 0.965 (active) | -0.219 | -0.12
RPA1 (UniProt P27694) | -0.108 | -0.326 (active) | 0.083 | 0.09 | -0.028 | -0.02 | 0.044 | 0.063 | -0.048 | -0.079
RBM39 (UniProt Q14498) | -0.183 | -0.487 (active) | 0.038 | -0.027 | -0.057 | 0.079 | 0.013 | 0.025 | 0.071 | -0.045
RAB33B (UniProt Q9H082) | -0.016 | -0.014 | -0.04 | -0.009 | -0.005 | 0.09 | -0.031 | 0.033 | -0.067 | -0.006
RB1 (UniProt P06400) | 0.018 | 0.034 | 0.016 | 0.041 | -0.016 | -0.05 | 0.008 | 0.009 | -0.064 | -0.265 (active)
RBIS (UniProt Q8N0T1) | 0.105 | 0.06 | -0.012 | 0.204 | 0.034 | 0.075 | -0.108 | -0.008 | 0.026 | -0.034
RNF220 (UniProt Q5VTB9) | -0.047 | -0.114 | 0.085 | -0.021 | -0.045 | -0.043 | -0.03 | 0.002 | -0.045 | 0.003
SCYL3 isoform 2 (UniProt Q8IZE3) | -0.114 | -0.327 (active) | 0.047 | 0.058 | 0.034 | -0.101 | -0.021 | -0.012 | -0.05 | -0.015
SH3GLB2 (UniProt Q9NR46) | -0.148 | -0.378 (active) | 0.072 | 0.041 | -0.058 | -0.101 | 0.033 | 0.041 | 0.016 | -0.254
RBM4 (UniProt Q9BWF3) | -0.043 | -0.3 (active) | 0.057 | -0.018 | -0.079 | 0.059 | -0.024 | -0.034 | 0.129 | -0.091
SCAMP2 (UniProt O15127) | -0.009 | 0.052 | -0.01 | 0.001 | 0.065 | 0.043 | 0.061 | -0.043 | -0.006 | -0.1

Source: the supplement of paper PMC10849652
